Our source for the growth values is PubChem BioAssay (NCI).

Values joined by “and” are separate entries in the source; they are usually repeats but may differ in a detail not shown here. Equal entries are not always repeated. About 83,000 compounds went through this panel and 20% of them were active in at least one assay; those are over-represented in the sample as a whole.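 In brief: 96-well plates, 48 h treatment, single concentration, percent growth endpoint.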 Active and inactive are the calls of the source. The calls were made as follows: active = growth percent below 10; inactive = the rest.

The assay relates to SK-MEL-2 melanoma. Put plainly: NCI-60 one-dose screen, 48 h (100 = growth as untreated, 0 = no growth, -100 = all killed). The following applies: 10 µM unless noted.
`O=C(O)C1(C(=O)O)CCC1.[NH2-].[NH2-].[Pt+2]`: the growth was 97.8% (inactive) and 104% (inactive).

Consider `CC1(C)[C@@H](OC(=O)CCC(=O)O)CC[C@]2(C)[C@H]3C(=O)C=C4[C@@H]5C[C@@](C)(C(=O)O)CC[C@]5(C)CC[C@@]4(C)[C@]3(C)CC[C@@H]12`, for which the growth was 107% (inactive) and -59.9% (active).

As to `CCNC(=O)Nc1ccc(-c2nc3c(c(N4CCOC[C@@H]4C)n2)CCN(C2COC2)C3)cc1`, the growth is 41.7% (inactive).

As for `O=C1C2=C(C(=O)c3ccccc31)C(O)(S(=O)(=O)O)C(O)(S(=O)(=O)O)C1N=CC=CC21` (stereo unspecified), the growth is 65.2% (inactive) and 47.4% (inactive).

Consider `COc1ccc2c(=O)cc(-c3ccccc3)[nH]c2c1`, for which the growth was 31.4% (inactive) and -8.1% (active).

With `COc1cc(Nc2nc3ccccc3nc2NS(=O)(=O)c2ccc(NC(=O)c3ccc(C)c(OC)c3)cc2)cc(OC)c1`, the growth is 45.7% (inactive).

As for `COc1cc(-c2nccc3cc4c(cc23)OCO4)cc(OC)c1OC`, the growth is 9.15% (active).

For `CCN(CC)CCC(CNc1ccnc2cc(Cl)ccc12)c1ccc(OC)cc1` (stereo unspecified), the growth is 101% (inactive) and 61.7% (inactive).

`CC(=O)Nc1ccc(O)cc1`: the growth was 95.7% (inactive) and 81.9% (inactive) and 108% (inactive).

For `c1ccc2c(CC3=NCCN3)cccc2c1`, the growth was 132% (inactive) and 110% (inactive).

As for `Cc1nn(-c2ccc(Cl)cc2)c2ncnc(N/N=C/c3ccccc3O)c12`, the growth was 12.3% (inactive) and 36% (inactive).

Turning to `CCN(CC)C(=S)SSC(=S)N(CC)CC`, the growth was 103% (inactive).

Consider `Nc1nc(SC/C=C/CCl)c2[nH]cnc2n1`, for which the growth is 120% (inactive) and 95% (inactive).

Regarding `CC1CCCC(=O)O1` (stereo unspecified), the growth is 103% (inactive) and 107% (inactive).

With `c1ccc(NCc2ccc3c(c2)OCO3)cc1`, the growth is 106% (inactive) and 105% (inactive).

For `CN(Cc1ccccc1)Cc1ccccc1`, the growth was 104% (inactive).

For the compound `O=[N+]([O-])c1ccc(N/N=C\c2cc(Br)ccc2O)nc1`, the growth was 39.7% (inactive).

In the case of `O=C(Nc1ccc(Br)cc1)c1cc(Br)ccc1O`, the growth was -30.5% (active) and 13.2% (inactive).

`CN(C)c1ccc(C(=C2C=CC(=[N+](C)C)C=C2)c2ccccc2Cl)cc1`: the growth was -57.7% (active) and -52.4% (active).

With `O=C(Cc1cccc2ccccc12)N/N=C/c1ccc2c(c1)CCC2`, the growth is 84.6% (inactive).

In the case of `O=C(O)C1C2C=CC(C2)C1C(=O)O` (stereo unspecified), the growth was 150% (inactive) and 57.5% (inactive) and 111% (inactive).

For `COc1cc(C(=O)c2ccc3c(c2)OCO3)cc(OC)c1OC`, the growth is 44.6% (inactive) and -28.3% (active).

As to `O=C(CCc1ccc(O)cc1)N/N=C/c1cc(Br)ccc1O`, the growth was 80.7% (inactive).

With `CC(=O)Oc1cc(C(=O)O)cc(OC(C)=O)c1OC(C)=O`, the growth is 119% (inactive) and 107% (inactive).

With `Cn1c(=O)c2[nH]c(CCCCCCCCc3nc4ccccc4[nH]3)nc2n(C)c1=O`, the growth is 79.3% (inactive) and 107% (inactive).

Turning to `O=C1c2ccccc2C(=O)N1/N=C/c1ccc2c(c1)OCO2`, the growth was 95.1% (inactive).

For `S=C1SCN(Cc2ccccc2)CN1Cc1ccccc1`, the growth was 85% (inactive).

Turning to `Cc1ccc(-c2noc(CC(=O)c3ccc([N+](=O)[O-])cc3)n2)cc1`, the growth is 110% (inactive).

As for `Oc1ccc(/C=C/c2ccccc2)cc1`, the growth was 98.4% (inactive) and 98.8% (inactive).

For the compound `CC(=O)C(/C=N/C(N)=O)=C(/C)O`, the growth was 119% (inactive).

In the case of `COC(=O)c1nc(N)nc(C(=O)OC)c1C(=O)c1ccc(OC)cc1`, the growth is 108% (inactive) and 77.3% (inactive).

Turning to `Cc1cc(O)c2c(c1)C(=O)c1cc(O)cc(O)c1C2=O`, the growth is 94.9% (inactive) and 85.1% (inactive).

`C#CCN(C)Cc1ccccc1`: the growth was 97.5% (inactive) and 104% (inactive).

For the compound `CCN(CC)CCCC(C)Nc1ccnc2cc(Oc3ccccc3)ccc12` (stereo unspecified), the growth is 115% (inactive).

With `COc1ccccc1NC(=O)OCC#CCOC(=O)Nc1ccccc1OC`, the growth was 95.2% (inactive) and 95% (inactive).

As to `Cc1cc(O)c(C(C)C)cc1S(=O)(=O)O` (tested in a mixture with another compound), the growth was 99.6% (inactive) and 54% (inactive) and 112% (inactive).
